Data on 22 compounds can be found in PubChem BioAssay (NCATS).

Results filed as inconclusive are left out. Active and inactive are the calls of the source. The call rests on the fitted dose curve; in most records, active means well fitted inhibition curve with a large enough effect; inconclusive means small, poorly fitted or top-dose-only effect; inactive means flat fitted curve, though single readings scatter.

What all share (test): qHTS profiling for inhibitors of Plasmodium falciparum proliferation (AID 504749); further: nearly all actives have a fitted effect of over 60% in size
Holding throughout (conditions): P. falciparum in erythrocytes, SYBR Green DNA, 72 h; series mostly up to 28.7 µM
For orientation: Quantitative high-throughput screening tests each substance at several concentrations.

One test has as its system CP268. The essentials:
(§1)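 Quantitative HTS: compounds pinned into medium, infected erythrocytes added (0.3% parasitemia, 2.5% hematocrit), 72 h culture at 37 C under 5% CO2. Saponin/Triton lysis with SYBR Green I, overnight RT, then fluorescence read.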

For the next test, the system named is CP269. In a few lines: as §1
The next test relates to CP286. In a few lines: as §1
For the next test, the system named is CP291. In a few lines: as §1
For the next test, the system named is CP297. The essentials:
as §1

The subject of another test is CP305. The essentials: as §1
Another test concerns CP315. In a few lines:
as §1

The subject of a further test is CP325. The essentials: as §1
Another test relates to CP329. The essentials: as §1
The next test deals with CP335. The essentials:
as §1
Potency means the concentration at half of the fitted maximal effect.

For `COc1cc2c(cc1OC)-c1cc(=Nc3c(C)cc(C)cc3C)n(C)c(=O)n1CC2`, the Potency in the test with CP268 was 1.51 µM (active); in the test with CP269, 4.78 µM (active); in the test with CP286, 2 µM (active); in the test on CP291 it was 2.13 µM (active); with CP297, 5.36 µM (active); with CP305, 3.79 µM (active). Also, the Potency in the test with CP315 is 6.75 µM (active); with CP325 it was 4.26 µM (active); in the test with CP329 it was 4.78 µM (active); with CP335 it was 4.26 µM (active).
Turning to `CN=C(NC#N)NCCSCc1nc[nH]c1C`, the Potency result in the test on CP268, with CP269, in the test on CP286, in the test on CP291, in the test with CP297 and with CP305 was “inactive” throughout. Also, the Potency result in the test with CP315, in the test with CP325, in the test on CP329 and in the test with CP335 was “inactive” throughout.
For `CC1=NS(=O)(=O)c2cc(Cl)ccc2N1`, the Potency entry in the test with CP268, with CP269, in the test on CP286, in the test on CP291, in the test on CP297 and in the test with CP305 was “inactive” in each case. The Potency entry with CP315, with CP325, in the test on CP329 and with CP335 was “inactive” throughout.
As for `OCCN1CCN(CCCN2c3ccccc3C=Cc3ccccc32)CC1`, the Potency in the test with CP268 was 13.5 µM (active); with CP269 it was 9.53 µM (active); with CP286 it was 7.08 µM (active); with CP291 it was 12 µM (active); in the test on CP297 it was 12 µM (active); in the test on CP305 it was 10.7 µM (active). The Potency was 8.49 µM (active) in the test on CP325 and 6.75 µM (active) in the test on CP335.
Regarding `NC(=O)c1ncn([C@@H]2O[C@H](CO)[C@@H](O)[C@H]2O)c1O`, the Potency result in the test on CP268, with CP269, with CP286, in the test with CP291, with CP297 and in the test with CP305 was “inactive” in each case. In addition, the Potency result in the test with CP315, with CP325, with CP329 and in the test with CP335 was “inactive” in each case.
On to `OCCN1CCN(CC/C=C2/c3ccccc3Sc3ccc(C(F)(F)F)cc32)CC1`, for which the Potency in the test on CP268 was 13.5 µM (active); with CP269 it was 4.78 µM (active); in the test with CP286 it was 8.91 µM (active); in the test with CP291, 9.53 µM (active); with CP297, 6.75 µM (active); in the test on CP305, 7.57 µM (active). The Potency in the test with CP325 was 6.01 µM (active); with CP329 it was 6.75 µM (active); in the test on CP335, 4.26 µM (active).
Consider `COC(=O)C1=C(C)NC(C)=C(C(=O)OC(C)(C)CN(C)CCC(c2ccccc2)c2ccccc2)C1c1cccc([N+](=O)[O-])c1` (stereo unspecified), for which the Potency was 7.57 µM (active) with CP268; 4.26 µM (active) in the test on CP269; 2.51 µM (active) in the test with CP286; 3.79 µM (active) in the test on CP291; 3.79 µM (active) with CP297; 5.36 µM (active) with CP305. Also, the Potency was 4.26 µM (active) in the test with CP315, 6.01 µM (active) in the test with CP325, 3.79 µM (active) in the test on CP329 and 1.51 µM (active) in the test on CP335.
Turning to `NC(=O)N1c2ccccc2C=Cc2ccccc21`, the Potency entry in the test with CP268, in the test on CP269, in the test with CP286, in the test on CP291, in the test on CP297 and in the test on CP305 was “inactive” in each case. Also, the Potency result with CP315, in the test with CP325, with CP329 and in the test with CP335 was “inactive” throughout.
For the compound `Cc1ccc(Cl)c(Nc2ccccc2C(=O)O)c1Cl`, the Potency entry in the test with CP268, in the test on CP269, with CP286, in the test on CP291, in the test with CP297 and with CP305 was “inactive” throughout. Also, the Potency entry with CP325, with CP329 and with CP335 was “inactive” in each case.
Take `O=C1CC2(CCCC2)CC(=O)N1CCCCN1CCN(c2ncccn2)CC1`: the Potency result in the test with CP268, in the test on CP269, with CP286, with CP291, in the test on CP297 and in the test with CP305 was “inactive” each time. Moreover, the Potency result in the test on CP315, in the test with CP325, with CP329 and in the test with CP335 was “inactive” in each case.
Consider `CCCCCN(CCCCC)C(=O)C(CCC(=O)O)NC(=O)c1ccc(Cl)c(Cl)c1` (stereo unspecified), for which the Potency entry in the test with CP268, with CP269, with CP286, in the test with CP291, in the test on CP297 and in the test on CP305 was “inactive” each time. In addition, the Potency result in the test with CP315, in the test with CP325, in the test with CP329 and with CP335 was “inactive” throughout.
Turning to `Cc1ccc(S(=O)(=O)NC(=O)NN2CCCCCC2)cc1`, the Potency entry with CP268, in the test on CP269, with CP286, in the test with CP291, in the test on CP297 and in the test on CP305 was “inactive” each time. Besides, the Potency entry with CP315, with CP325, in the test on CP329 and with CP335 was “inactive” in each case.
Turning to `CCN(CC)CCCN(c1ccccc1)C1Cc2ccccc2C1`, the Potency in the test with CP268 is 7.57 µM (active); in the test on CP269, 10.7 µM (active); with CP286, 5.01 µM (active); in the test on CP291, 7.57 µM (active); in the test on CP297, 13.5 µM (active); with CP305, 6.75 µM (active). The Potency with CP325 was 8.49 µM (active); in the test on CP329 it was 12 µM (active); in the test with CP335, 4.78 µM (active).
On to `CCNC(=O)N1CCN(CCCC(c2ccc(F)cc2)c2ccc(F)cc2)CC1`, for which the Potency in the test on CP268 is 2.39 µM (active); in the test with CP269 it was 5.36 µM (active); with CP286 it was 2.24 µM (active); with CP291 it was 6.01 µM (active); in the test on CP297 it was 6.01 µM (active); in the test on CP305, 6.01 µM (active). Besides, the Potency in the test on CP315 is 6.75 µM (active); in the test on CP325, 2.13 µM (active); in the test with CP335, 1.9 µM (active).
Consider `CN(C)CCOC(=O)COc1ccc(Cl)cc1`, for which the Potency result in the test on CP268, in the test on CP269, in the test on CP286, with CP291, with CP297 and in the test on CP305 was “inactive” each time. Also, the Potency entry with CP315, in the test on CP329 and with CP335 was “inactive” throughout.
In the case of `C[N+](C)(C)CCCCCCCCCC[N+](C)(C)C`, the Potency in the test with CP268 was 4.78 µM (active); in the test with CP269, 3.38 µM (active); with CP286, 4.47 µM (active); in the test on CP291 it was 3.38 µM (active); with CP297 it was 4.78 µM (active); in the test with CP305, 4.26 µM (active). Besides, the Potency is 4.26 µM (active) in the test with CP315, 3.38 µM (active) with CP325, 3.38 µM (active) in the test on CP329 and 1.9 µM (active) with CP335.
For the compound `C[N+](C)(C)CCOC(=O)CCC(=O)OCC[N+](C)(C)C`, the Potency result in the test with CP268, with CP269, in the test on CP286, with CP291, in the test with CP297 and in the test with CP305 was “inactive” in each case. The Potency entry in the test on CP315, in the test on CP325, with CP329 and in the test on CP335 was “inactive” each time.
For the compound `CCO/C([O-])=N/c1c[n+](N2CCOCC2)no1`, the Potency result with CP268, in the test with CP269, in the test with CP286, in the test on CP291, with CP297 and with CP305 was “inactive” each time. For the same compound, the Potency result in the test on CP315, in the test on CP329 and in the test with CP335 was “inactive” throughout.
Consider `Cc1nnc(SCC2=C(C(=O)O)N3C(=O)[C@@H](NC(=O)Cn4cnnn4)[C@H]3SC2)s1`, for which the Potency entry in the test with CP268, with CP269, in the test with CP286, with CP291, with CP297 and with CP305 was “inactive” throughout. Moreover, the Potency result in the test on CP315, in the test with CP325, with CP329 and in the test with CP335 was “inactive” each time.
For the compound `CN1CCN(CC(=O)N2c3ccccc3C(=O)Nc3cccnc32)CC1`, the Potency result in the test with CP268, in the test with CP269, in the test on CP286, in the test on CP291, with CP305 and in the test with CP315 was “inactive” throughout. The Potency result with CP325, with CP329 and in the test on CP335 was “inactive” in each case.
Consider `CCn1ccnc1CC1COc2ccccc2O1` (stereo unspecified), for which the Potency entry in the test with CP268, with CP269, with CP286, with CP291, in the test with CP297 and in the test with CP305 was “inactive” each time. Moreover, the Potency entry with CP315, in the test on CP325, in the test on CP329 and with CP335 was “inactive” each time.
On to `CN(C)C(=O)Oc1ccc[n+](C)c1`, for which the Potency entry with CP268, in the test with CP269, with CP286, with CP291, in the test on CP297 and in the test on CP305 was “inactive” each time. Besides, the Potency entry in the test with CP315, in the test on CP325, with CP329 and in the test on CP335 was “inactive” throughout.
